According to PubChem BioAssay AID493004 (Broad Institute, 2010):
Among all 2,300 compounds or so, fewer than 10 were called active.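 The calls were made as follows: active = Signal drops as the depositor expects, and the fitted half-maximal dose is no more than ten times the top valid tested dose; inconclusive = Poor fit, or a flat curve whose signal drops by 30% to 70%; inactive = the rest.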 The list is a sample of the results.

Assay: Mot1-301 yeast growth enhancement – whole organism, S. cerevisiae, ATP luminescence, cherry-picked samples, SUMO pathway inhibitor project, dose response (AID 493004);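 also: more negative values mean stronger growth rescue toward the control strain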
Settings: S. cerevisiae Mot1-301 galactose growth, 24 h, -100 = growth of slx-deleted rescue strain; series mostly up to 42 µM

outcome, inactive:
Cc1ccc(CC2CC(=O)N(c3ccc4c(c3)OCCO4)C2=O)cc1 (centres undefined)
O=C(CCc1ccccc1)NNC(=O)c1ccc(Br)cc1
Cc1ccc(N2C(=O)C3N=NN(CC(=O)N4N=C(c5cccc6ccccc56)CC4c4ccccc4)C3C2=O)cc1 (centres undefined)
CC1CCN(Cc2nc3c(c(=O)n(C)c(=O)n3C)n2CCc2ccccc2)CC1
COc1cc(CNCc2ccc3c(c2)OCO3)c([N+](=O)[O-])cc1OC
O=C(Nc1ccccc1N1CCN(c2ccccc2)CC1)c1cccc(F)c1
N#CC(C#N)=CN=c1ccn(Cc2ccc(Cl)cc2Cl)cc1
Cc1cccc(C)c1NC(=O)C(Cl)C(=O)c1ccccc1 (centres undefined)
Cc1cc(C)cc(NC(=O)C2CCCN(S(=O)(=O)c3ccc4[nH]c(=O)ccc4c3)C2)c1 (centres undefined)
Cc1cc(Br)ccc1NC(=O)c1cnc(N2CCN(c3ccccn3)CC2)c2ccccc12
Cc1ccc2c(c1)C(O)(CC(=O)c1cccnc1)C(=O)N2 (centres undefined)
COc1ccc(OCCC(=O)c2ccc(OC)cc2)cc1
CCN(CC)C(=O)CSc1nnc(CNc2ccc(F)cc2)n1Cc1ccco1
O=Cc1ccc(Oc2cccc(C(F)(F)F)c2)nc1
Cc1cc(C)cc(C(=O)NC(CC(N)=O)c2ccc(N3CCC(N4CCCCC4)CC3)c([N+](=O)[O-])c2)c1 (centres undefined)
CCCC(=O)N(CCN1CCOCC1)c1nc2ccc(OCC)cc2s1
CC1=CC(=O)C=CC1(C)C(Cl)(Cl)Cl (centres undefined)
CCc1nc2ccccc2c(C(=O)OC2CCCCC2=O)c1C (centres undefined)
COC(=O)c1cc2occc2n1Cc1nc(-c2ccccc2C)oc1C
CCC(C)[C@H]1COCCS(=O)(=O)N1Cc1ccc(C)cc1 (some centres undefined)
Cc1nc2sc(C(c3ccco3)N3CCOCC3)c(O)n2n1 (centres undefined)
COc1ccc(S(=O)(=O)N2CCOC2CNC(=O)C(=O)NCc2ccncc2)cc1C (centres undefined)
O=C(NNS(=O)(=O)c1c(F)cc(F)c(Cl)c1F)C12CC3CC(CC(C3)C1)C2
CCn1c(SCC(=O)N/N=C/c2ccccc2OCC(=O)O)nnc1-c1ccc(C(C)(C)C)cc1
C=C(Cl)COC(=O)C1C2C=CC(C2)C1C(=O)O (centres undefined)
CCOc1ccc(N(CC)S(=O)(=O)c2cccc3nsnc23)cc1
CCC(CC)C(=O)Nc1ccc(S(=O)(=O)Nc2nccs2)cc1
O=c1c2c(ncn1Cc1ccccc1)nc1n2CCC1
Cc1ccc(S(=O)(=O)CCC(=O)OCC(=O)N(C)C2CCS(=O)(=O)C2)cc1 (centres undefined)
